In PubChem BioAssay (EPA / NIEHS):
Records with an inconclusive call do not appear. Calls of active or inactive are those of the source. Rule for the calls, unless noted: active = hit-call score of the fitted dose curve at least 0.9, where 1 is the maximum; inconclusive = response in the unintended direction; inactive = score below 0.9.

Legend:
[1] = biological target: human Retinoic Acid Receptor beta (RARb), RARB (gene 5915) (UniProt P10826); test: ATG_RARb_TRANS: Attagene TRANS-FACTORIAL HepG2 Assay for human Retinoic Acid Receptor beta (AID 2283004)
How it was run: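 Readout is reporter mRNA induction: RNA reverse-transcribed, PCR-amplified, FAM-labelled, HpaI-cut and resolved by capillary electrophoresis. Transiently transfected HepG2 cells carrying exogenous NR–Gal4 chimeras were dosed for 24 h; activity fitted upward relative to DMSO.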

[2] = biological target: Retinoic acid receptor alpha (Homo sapiens) (UniProt P10276); test: ATG_RARa_TRANS: Attagene TRANS-FACTORIAL HepG2 Assay for human Retinoic Acid Receptor alpha (RARa) (AID 2283005)
How it was run: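 HepG2 cells transiently transfected with multiple reporter units expressing chimeric RARα-GAL4 fusion, with GAL4-UAS-driven reporters. After 24 h compound exposure, reporter mRNA induction quantified by RT-PCR and capillary electrophoresis with fluorescent labeling; gain-of-signal fitted relative to DMSO control.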

[3] = biological target: Nuclear receptor subfamily 1 group I member 2 (Homo sapiens) (UniProt O75469); test: ATG_PXR_TRANS: Attagene TRANS-FACTORIAL HepG2 Assay for human Pregnane X Receptor (PXR) (AID 2283008)
How it was run: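 HepG2 transfected (FuGene 6) with GAL4-UAS reporter units + PXR-Gal4 chimera; dosed 24 h. Total RNA → oligo(dT) RT → PCR → 6-FAM primer extension → HpaI cut → CE. Gain-of-signal vs DMSO.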

[4] = biological target: human Retinoic Acid Receptor gamma (RARg), RARG (gene 5916) (UniProt P13631); test: ATG_RARg_TRANS: Attagene TRANS-FACTORIAL HepG2 Assay for human Retinoic Acid Receptor gamma (RARg) (AID 2283009)
How it was run: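 TRANS format measured activity of exogenous NR-GAL4 fusion (RARg) in transfected HepG2 liver cells after 24 h dosing. Induced reporter RNA was detected by RT-PCR/capillary electrophoresis fluorescence, analysed in the positive direction against DMSO.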

[5] = biological target: human RAR-related Orphan Receptor beta (RORb), RORB (gene 6096) (UniProt Q92753); test: ATG_RORb_TRANS: Attagene TRANS-FACTORIAL HepG2 Assay for human RAR-related Orphan Receptor beta (RORb) (AID 2283010)
How it was run: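 Transfect HepG2 with multiple GAL4-UAS reporter transcription units; dose chemicals for 24 h; isolate RNA, reverse-transcribe and PCR-amplify reporter sequences; label, digest and resolve fragments by capillary electrophoresis; fit increases relative to DMSO.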

[6] = biological target: human RAR-related Orphan Receptor gamma (RORg), RORC (gene 6097) (UniProt P51449); test: ATG_RORg_TRANS: Attagene TRANS-FACTORIAL HepG2 Assay for human RAR-related Orphan Receptor gamma (RORg) (AID 2283011)
How it was run: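 Transient MRTU transfection of HepG2 (TRANS format, exogenous NR-Gal4 chimera). 24 h dosing. Total RNA → oligo(dT) RT → PCR → 6-FAM labelling → HpaI cut → CE. Gain vs DMSO.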

[7] = biological target: Retinoic acid receptor RXR-alpha (Homo sapiens) (UniProt P19793); test: ATG_RXRa_TRANS: Attagene TRANS-FACTORIAL HepG2 Assay for human Retinoid X Receptor alpha (RXRa) (AID 2283012)
How it was run: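 Measures exogenous chimeric NR-GAL4 activity in transfected HepG2 liver cells after 24 h of dosing. Induced reporter mRNA was detected by RT-PCR with capillary electrophoresis, and gain of signal was analysed against DMSO.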

[8] = biological target: human Thyroid Receptor alpha (THRa1), THRA (gene 7067) (UniProt P10827); test: ATG_THRa1_TRANS: Attagene TRANS-FACTORIAL HepG2 Assay for human Thyroid Receptor alpha (THRa1) (AID 2283014)
How it was run: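 Transient HepG2 transfection, NR-Gal4 chimera driving GAL4-UAS reporters; 24 h compound exposure; total RNA, oligo(dT) RT, PCR, fluorescent primer extension, capillary electrophoresis. Upward direction vs DMSO control.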

[9] = biological target: Peroxisome proliferator-activated receptor gamma (Homo sapiens) (UniProt P37231); test: ATG_PPARg_TRANS: Attagene TRANS-FACTORIAL HepG2 Assay for human Peroxisome Proliferator-activated Receptor-gamma (PPARg) (AID 2283007)
How it was run: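 Gain-of-signal endpoint relative to DMSO, derived from reporter mRNA levels quantified by RT-PCR and capillary electrophoresis. Cells were HepG2 transiently expressing a chimeric NR-Gal4 construct with GAL4-UAS reporters, exposed to chemicals for 24 h.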

[10] = biological target: human Retinoid X Receptor beta (RXRb), RXRB (gene 6257) (UniProt P28702); test: ATG_RXRb_TRANS: Attagene TRANS-FACTORIAL HepG2 Assay for human Retinoid X Receptor beta (RXRb) (AID 2283013)
How it was run: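 Chimeric receptor-Gal4 activity was assessed in transiently transfected human HepG2 cells after 24 h exposure. Transcripts from GAL4-UAS reporters were quantified by fluorescent RT-PCR and capillary electrophoresis, with DMSO as negative control and baseline.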

[11] = read-out: Intercellular Adhesion Molecule 1 (ICAM1), ICAM1 (gene 3383); test: BSK_3C_ICAM1: BioMAP Diversity Plus: 3C Assay for Intercellular Adhesion Molecule 1 (ICAM1) Biomarker Activity (AID 2283003; active = hit-call score of the fitted dose curve at least 0.9, where 1 is the maximum; inactive = score below 0.9); conditions: primary human endothelial cells (HUVEC); actives raise or lower the signal
How it was run: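 Chemicals are dosed onto primary human umbilical vein endothelium (3C system). After 24 h, ICAM-1 is measured by ELISA, and responses are fitted bidirectionally relative to DMSO.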

[12] = BSK_3C_Proliferation: Cell Proliferation Assessment in the BioMAP Diversity Plus: 3C Assay (AID 2283006; active = hit-call score of the fitted dose curve at least 0.9, where 1 is the maximum; inactive = score below 0.9;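 for AC50: potency may reflect either rise or fall in cell number versus DMSO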); conditions: primary human endothelial cells (HUVEC)
How it was run: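 Cells (human umbilical vein endothelial, sub-confluent) receive test chemical; after 48 h they are fixed in 10% trichloroacetic acid, stained with 0.1% SRB and read at 560 nm. Activity is referenced to DMSO, fitting increases and decreases.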

[13] = read-out: E-selectin (Homo sapiens) (UniProt P16581); test: BSK_3C_Eselectin: BioMAP Diversity Plus: 3C Assay for Eselectin Biomarker Activity (AID 2283015; active = hit-call score of the fitted dose curve at least 0.9, where 1 is the maximum; inactive = score below 0.9); conditions: primary human endothelial cells (HUVEC); actives raise or lower the signal
How it was run: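 HUVEC, 3C stimulation; compound exposure 24 h; E-selectin by ELISA; gain- or loss-of-signal fitted bidirectionally vs DMSO baseline.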

[14] = read-out: Interleukin-1 alpha (IL1a), IL1A (gene 3552); test: BSK_BE3C_IL1a: BioMAP Diversity Plus: BE3C Assay for Interleukin-1 alpha (IL1a) Biomarker Activity (AID 2283016; active = hit-call score of the fitted dose curve at least 0.9, where 1 is the maximum; inactive = score below 0.9); conditions: primary human bronchial epithelial cells; actives raise or lower the signal
How it was run: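 Signal from IL-1a ELISA, taken 24 h after chemical dosing of human bronchial epithelial cells, is compared with DMSO as baseline using bidirectional curve fitting.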

[15] = read-out: Monocyte Chemoattractant Protein-1 (MCP1), CCL2 (gene 6347); test: BSK_3C_MCP1: BioMAP Diversity Plus: 3C Assay for Monocyte Chemoattractant Protein-1 (MCP1) Biomarker Activity (AID 2283017; active = hit-call score of the fitted dose curve at least 0.9, where 1 is the maximum; inactive = score below 0.9); conditions: primary human endothelial cells (HUVEC); actives raise or lower the signal
How it was run: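 HUVEC, 3C system; 24 h chemical exposure; MCP-1 by ELISA; bidirectional curve fit vs DMSO baseline.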

[16] = read-out: Monocyte Chemoattractant Protein-1 (MCP1), CCL2 (gene 6347); test: BSK_4H_MCP1: BioMAP Diversity Plus: 4H Assay for Monocyte Chemoattractant Protein-1 (MCP1) Biomarker Activity (AID 2283018; active = hit-call score of the fitted dose curve at least 0.9, where 1 is the maximum; inactive = score below 0.9); conditions: primary human endothelial cells (HUVEC); actives raise or lower the signal
How it was run: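 Endothelial cells from umbilical vein were treated with test chemical, then after 24 h MCP-1 levels were quantified by ELISA; endpoint values came from bidirectional fitting with DMSO as baseline of activity.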

[17] = read-out: Human Leukocyte Antigen - DR isotype (HLADR), HLA-DRA (gene 3122); test: BSK_3C_HLADR: BioMAP Diversity Plus: 3C Assay for Human Leukocyte Antigen - DR isotype (HLADR) Biomarker Activity (AID 2283019; active = hit-call score of the fitted dose curve at least 0.9, where 1 is the maximum; inactive = score below 0.9); conditions: primary human endothelial cells (HUVEC); actives raise or lower the signal
How it was run: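 HUVEC, 3C stimulation, 24 h post-dose; HLA-DR by ELISA; bidirectional curve fit vs DMSO baseline; gain or loss of signal scored.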

[18] = read-out: Interleukin-8 (IL8), CXCL8 (gene 3576); test: BSK_3C_IL8: BioMAP Diversity Plus: 3C Assay for Interleukin-8 (IL8) Biomarker Activity (AID 2283020; active = hit-call score of the fitted dose curve at least 0.9, where 1 is the maximum; inactive = score below 0.9); conditions: primary human endothelial cells (HUVEC); actives raise or lower the signal
How it was run: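 Endothelial primary cells of human umbilical vein origin are dosed with chemical; after 24 h the IL-8 biomarker is measured by ELISA, and concentration–response is fitted in both directions versus DMSO.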

Measured: AC50

Chain of human Retinoid X Receptor beta (RXRb), RXRB (gene 6257) (P28702 whole entry, looked up, the tested form may be a part): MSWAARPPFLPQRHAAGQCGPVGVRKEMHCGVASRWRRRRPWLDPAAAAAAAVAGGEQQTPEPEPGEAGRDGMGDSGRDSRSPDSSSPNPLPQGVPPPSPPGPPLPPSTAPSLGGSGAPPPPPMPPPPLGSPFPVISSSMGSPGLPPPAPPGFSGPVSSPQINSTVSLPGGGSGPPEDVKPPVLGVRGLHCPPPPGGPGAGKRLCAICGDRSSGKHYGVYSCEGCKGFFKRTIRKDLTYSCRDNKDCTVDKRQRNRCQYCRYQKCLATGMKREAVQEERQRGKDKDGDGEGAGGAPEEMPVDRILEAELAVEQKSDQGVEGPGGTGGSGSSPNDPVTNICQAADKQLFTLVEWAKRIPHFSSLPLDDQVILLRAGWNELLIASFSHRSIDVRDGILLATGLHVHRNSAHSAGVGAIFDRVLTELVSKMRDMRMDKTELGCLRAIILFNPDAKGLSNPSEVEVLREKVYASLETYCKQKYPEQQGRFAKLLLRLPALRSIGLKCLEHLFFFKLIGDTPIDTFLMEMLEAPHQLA
Chain of human Thyroid Receptor alpha (THRa1), THRA (gene 7067) (P10827 whole entry, looked up, the tested form may be a part): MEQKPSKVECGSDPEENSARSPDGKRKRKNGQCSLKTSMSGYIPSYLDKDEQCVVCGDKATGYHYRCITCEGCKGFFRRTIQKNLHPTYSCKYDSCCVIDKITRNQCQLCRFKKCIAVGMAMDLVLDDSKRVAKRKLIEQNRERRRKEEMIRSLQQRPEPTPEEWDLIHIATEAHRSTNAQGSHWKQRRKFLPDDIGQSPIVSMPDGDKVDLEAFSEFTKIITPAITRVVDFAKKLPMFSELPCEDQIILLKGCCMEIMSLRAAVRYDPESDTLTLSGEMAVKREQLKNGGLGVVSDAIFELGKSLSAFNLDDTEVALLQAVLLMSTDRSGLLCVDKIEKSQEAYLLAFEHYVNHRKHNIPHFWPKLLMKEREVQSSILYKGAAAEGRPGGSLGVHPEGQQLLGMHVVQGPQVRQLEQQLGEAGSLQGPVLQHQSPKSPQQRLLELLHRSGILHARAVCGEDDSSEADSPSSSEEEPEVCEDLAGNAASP
Chain of Peroxisome proliferator-activated receptor gamma (Homo sapiens) (P37231 whole entry, looked up, the tested form may be a part): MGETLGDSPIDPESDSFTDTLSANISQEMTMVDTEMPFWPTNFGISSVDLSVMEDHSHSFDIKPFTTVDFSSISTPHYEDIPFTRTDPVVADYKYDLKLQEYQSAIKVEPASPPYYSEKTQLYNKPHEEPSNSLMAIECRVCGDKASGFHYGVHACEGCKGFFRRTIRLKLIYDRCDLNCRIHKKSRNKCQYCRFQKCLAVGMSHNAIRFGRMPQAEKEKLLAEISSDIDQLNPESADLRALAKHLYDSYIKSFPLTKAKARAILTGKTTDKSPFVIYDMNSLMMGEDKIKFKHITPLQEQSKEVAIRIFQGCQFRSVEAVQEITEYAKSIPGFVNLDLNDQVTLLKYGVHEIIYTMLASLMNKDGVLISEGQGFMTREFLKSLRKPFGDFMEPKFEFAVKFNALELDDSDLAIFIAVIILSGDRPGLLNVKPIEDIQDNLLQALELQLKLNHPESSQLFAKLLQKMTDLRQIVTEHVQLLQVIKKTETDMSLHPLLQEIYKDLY
Chain of human RAR-related Orphan Receptor beta (RORb), RORB (gene 6096) (Q92753 whole entry, looked up, the tested form may be a part): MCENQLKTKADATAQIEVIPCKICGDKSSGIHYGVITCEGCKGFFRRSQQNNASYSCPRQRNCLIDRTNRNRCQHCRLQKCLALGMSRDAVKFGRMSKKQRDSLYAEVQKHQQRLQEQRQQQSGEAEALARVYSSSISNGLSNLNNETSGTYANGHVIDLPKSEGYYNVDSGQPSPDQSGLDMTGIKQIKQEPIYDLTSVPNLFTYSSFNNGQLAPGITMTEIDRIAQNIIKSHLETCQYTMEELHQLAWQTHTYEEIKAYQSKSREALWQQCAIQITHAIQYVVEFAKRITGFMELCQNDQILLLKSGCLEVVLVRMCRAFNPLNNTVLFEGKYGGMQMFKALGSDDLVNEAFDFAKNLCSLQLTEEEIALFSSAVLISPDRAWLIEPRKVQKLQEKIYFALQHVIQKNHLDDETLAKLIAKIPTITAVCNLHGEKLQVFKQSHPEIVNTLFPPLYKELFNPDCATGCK
Chain of E-selectin (Homo sapiens) (P16581 whole entry, looked up): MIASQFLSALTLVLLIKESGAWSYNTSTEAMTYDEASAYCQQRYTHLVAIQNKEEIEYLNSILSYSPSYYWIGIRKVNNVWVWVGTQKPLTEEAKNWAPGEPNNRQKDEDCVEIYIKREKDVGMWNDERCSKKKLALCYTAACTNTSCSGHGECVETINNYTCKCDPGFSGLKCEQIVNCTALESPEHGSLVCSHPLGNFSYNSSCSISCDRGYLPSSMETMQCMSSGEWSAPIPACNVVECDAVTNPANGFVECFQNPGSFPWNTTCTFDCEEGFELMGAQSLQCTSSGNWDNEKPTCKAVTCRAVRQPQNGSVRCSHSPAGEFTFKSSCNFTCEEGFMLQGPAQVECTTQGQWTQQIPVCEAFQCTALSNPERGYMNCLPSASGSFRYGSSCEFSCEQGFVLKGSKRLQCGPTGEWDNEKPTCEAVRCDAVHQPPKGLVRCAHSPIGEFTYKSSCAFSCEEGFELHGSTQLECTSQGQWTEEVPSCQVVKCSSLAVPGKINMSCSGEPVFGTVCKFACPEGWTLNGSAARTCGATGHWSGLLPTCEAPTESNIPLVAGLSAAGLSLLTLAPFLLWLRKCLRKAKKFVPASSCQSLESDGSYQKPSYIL
Chain of human Retinoic Acid Receptor beta (RARb), RARB (gene 5915) (P10826 whole entry, looked up, the tested form may be a part): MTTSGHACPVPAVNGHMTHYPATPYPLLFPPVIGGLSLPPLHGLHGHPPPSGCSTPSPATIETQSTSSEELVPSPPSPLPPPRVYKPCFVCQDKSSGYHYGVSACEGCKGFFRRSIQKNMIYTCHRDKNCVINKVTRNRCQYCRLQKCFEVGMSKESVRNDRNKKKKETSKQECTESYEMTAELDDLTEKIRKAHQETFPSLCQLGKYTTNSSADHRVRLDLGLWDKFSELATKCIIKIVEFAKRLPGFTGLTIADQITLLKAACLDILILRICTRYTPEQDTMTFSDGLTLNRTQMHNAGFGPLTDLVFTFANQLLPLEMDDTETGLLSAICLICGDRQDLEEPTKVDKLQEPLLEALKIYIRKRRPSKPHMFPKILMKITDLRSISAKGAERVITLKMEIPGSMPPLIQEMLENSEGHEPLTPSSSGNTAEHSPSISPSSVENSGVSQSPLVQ
Chain of Retinoic acid receptor RXR-alpha (Homo sapiens) (P19793 whole entry, looked up, the tested form may be a part): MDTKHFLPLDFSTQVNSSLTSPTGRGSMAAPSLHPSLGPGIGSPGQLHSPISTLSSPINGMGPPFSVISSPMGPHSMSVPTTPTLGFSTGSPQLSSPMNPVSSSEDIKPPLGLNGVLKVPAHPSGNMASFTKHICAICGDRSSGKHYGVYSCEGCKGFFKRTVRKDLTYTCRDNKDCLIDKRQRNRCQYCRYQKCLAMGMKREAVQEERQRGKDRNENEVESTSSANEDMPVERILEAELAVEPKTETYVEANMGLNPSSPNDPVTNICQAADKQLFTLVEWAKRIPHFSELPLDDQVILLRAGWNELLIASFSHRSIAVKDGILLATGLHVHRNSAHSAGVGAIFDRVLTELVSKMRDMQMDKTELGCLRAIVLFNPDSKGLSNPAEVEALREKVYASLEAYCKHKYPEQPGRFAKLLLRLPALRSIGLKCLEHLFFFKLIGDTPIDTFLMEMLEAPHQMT
Chain of human Retinoic Acid Receptor gamma (RARg), RARG (gene 5916) (P13631 whole entry, looked up, the tested form may be a part): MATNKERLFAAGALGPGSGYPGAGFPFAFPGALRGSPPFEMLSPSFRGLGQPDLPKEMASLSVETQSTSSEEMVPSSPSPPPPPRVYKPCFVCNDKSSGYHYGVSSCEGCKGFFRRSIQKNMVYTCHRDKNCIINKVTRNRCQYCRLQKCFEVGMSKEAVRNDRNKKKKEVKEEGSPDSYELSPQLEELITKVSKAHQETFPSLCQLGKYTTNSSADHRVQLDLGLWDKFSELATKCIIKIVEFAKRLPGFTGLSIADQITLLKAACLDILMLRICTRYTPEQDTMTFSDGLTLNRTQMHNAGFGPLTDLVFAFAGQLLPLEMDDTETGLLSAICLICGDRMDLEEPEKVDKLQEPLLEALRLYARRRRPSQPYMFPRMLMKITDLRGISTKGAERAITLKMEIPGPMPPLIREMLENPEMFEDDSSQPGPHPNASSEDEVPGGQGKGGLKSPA
Chain of Nuclear receptor subfamily 1 group I member 2 (Homo sapiens) (O75469 whole entry, looked up, the tested form may be a part): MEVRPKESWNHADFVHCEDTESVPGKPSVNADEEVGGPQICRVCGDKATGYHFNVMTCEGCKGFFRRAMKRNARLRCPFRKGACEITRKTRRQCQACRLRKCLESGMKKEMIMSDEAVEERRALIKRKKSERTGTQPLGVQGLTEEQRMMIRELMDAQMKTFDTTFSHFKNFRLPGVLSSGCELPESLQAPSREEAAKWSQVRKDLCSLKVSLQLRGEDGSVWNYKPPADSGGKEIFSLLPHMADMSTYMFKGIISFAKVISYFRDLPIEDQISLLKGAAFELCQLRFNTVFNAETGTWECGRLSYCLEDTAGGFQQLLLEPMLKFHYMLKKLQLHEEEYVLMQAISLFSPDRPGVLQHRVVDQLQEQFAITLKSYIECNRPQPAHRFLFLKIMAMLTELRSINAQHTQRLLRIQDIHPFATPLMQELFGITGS
Chain of human RAR-related Orphan Receptor gamma (RORg), RORC (gene 6097) (P51449 whole entry, looked up, the tested form may be a part): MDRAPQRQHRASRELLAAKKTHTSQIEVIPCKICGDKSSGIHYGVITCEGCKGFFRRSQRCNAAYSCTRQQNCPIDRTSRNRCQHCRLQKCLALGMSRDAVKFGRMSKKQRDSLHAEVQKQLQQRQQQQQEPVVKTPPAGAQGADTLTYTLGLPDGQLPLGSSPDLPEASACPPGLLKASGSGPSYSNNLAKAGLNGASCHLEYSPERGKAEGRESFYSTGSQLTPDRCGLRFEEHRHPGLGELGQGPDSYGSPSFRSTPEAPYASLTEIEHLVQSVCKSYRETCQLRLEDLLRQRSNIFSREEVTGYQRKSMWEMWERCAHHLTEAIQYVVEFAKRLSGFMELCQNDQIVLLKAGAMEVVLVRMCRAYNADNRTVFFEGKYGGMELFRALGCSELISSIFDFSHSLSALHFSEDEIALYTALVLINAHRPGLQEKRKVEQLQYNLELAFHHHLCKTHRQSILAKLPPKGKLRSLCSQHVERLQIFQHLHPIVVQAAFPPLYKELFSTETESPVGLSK

Cc1cccc(C)c1[N+](=O)[O-]
inactive: [1] | [2] | [3] | [4] | [5] | [6] | [7] | [8]

COc1ccc(NC(=O)CC(C)=O)cc1
inactive: [9] | [3] | [6]

O=c1[nH]c(=O)n([C@H]2CCCO2)cc1F
inactive: [9]

CCCCCCCCCCCCOCCO
active: [9] 33.4 µM | [10] 33.4 µM
inactive: [1] | [2] | [7]

CC(C)c1ccc(C(C)C)cc1
inactive: [3] | [5] | [8] | [18]
active: [11] 35.8 µM | [12] 33.8 µM | [10] 66.5 µM | [13] 36.1 µM | [14] 29.1 µM | [15] 36.8 µM | [16] 29.9 µM | [17] 34.6 µM

COC(C)CCO (stereo not drawn)
inactive: [1] | [2] | [9] | [4] | [6] | [8]
active: [7] 53.7 µM | [10] 4.07 µM

CCCCCCCCCCCCCCCC(=O)O
inactive: [1] | [2] | [9] | [5] | [10]

CN1Cc2c(N)cccc2C(c2ccccc2)C1 (stereo not drawn)
inactive: [2] | [9] | [3] | [4] | [7]

O=C(O)c1cn(-c2ccc(F)cc2)c2cc(N3CCNCC3)c(F)cc2c1=O
not listed: [1] | [2] | [3] | [4] | [5] | [7] | [9]
inactive: all other assays above

CN(CCOc1ccc(CC2SC(=O)NC2=O)cc1)c1ccccn1 (stereo not drawn)
inactive: [11] | [7] | [10] | [8] | [18]
active: [12] 7.9 µM | [3] 5.11 µM | [13] 3.97 µM | [14] 3.97 µM | [15] 0.113 µM | [16] 3.97 µM | [17] 9.42 µM

CC1(C)C(=O)N(Br)C(=O)N1Cl
inactive: [2] | [9]

C=O
inactive: [1] | [2] | [3] | [4] | [7] | [10] | [8]

CC(=O)O[C@H](CC(=O)[O-])C[N+](C)(C)C
inactive: [9]

CC(=O)OCC=Cc1ccccc1
active: [9] 9.38 µM
inactive: [3] | [6]

CCCCNC(=O)NS(=O)(=O)c1ccc(C)cc1
inactive: [9] | [3] | [5] | [7] | [10]

COC(=O)c1ccc(C)cc1
active: [3] 9.06 µM | [10] 14.3 µM
not listed: [1] | [2] | [4] | [6] | [9]
inactive: all other assays above

CCCCCNCCCCC
inactive: [9] | [3] | [4]

Fc1c(F)c(F)c(Br)c(F)c1F
inactive: [1] | [2] | [9] | [7] | [10]

NCCCCCCN
inactive: [1] | [9] | [3] | [4] | [6]

CC(C)=CCO
inactive: [9] | [3] | [6] | [7] | [8]

Cc1c(Cl)c(=O)oc2cc(O)ccc12
active: [9] 100 µM
inactive: [3] | [7] | [10]

O=C(O)c1ccc([N+](=O)[O-])cc1
inactive: [11] | [12] | [10] | [8] | [13] | [14] | [15] | [16] | [17] | [18]

C/C=C(\C)C(=O)OCc1ccccc1
inactive: [9] | [3] | [6] | [7] | [10]

CO[Si](CCCn1c(=O)n(CCC[Si](OC)(OC)OC)c(=O)n(CCC[Si](OC)(OC)OC)c1=O)(OC)OC
inactive: [1] | [9] | [7] | [10] | [8]

CC1(C)OC[C@@H]2O[C@@]3(C(=O)O)OC(C)(C)O[C@H]3[C@@H]2O1
inactive: [2] | [3] | [6]

CCCCCCOC(=O)CCCCC
inactive: [1] | [2] | [9] | [3] | [4] | [5] | [7]
